Results as given in PubChem BioAssay AID1347416 (National Center for Advancing Translational Sciences (NCATS), 2020).
Among all 4,100 compounds or so, about 1,600 (39%) were called active. About 25% were inconclusive and are not listed. Calls come from the whole dose curve; as a rule, active = well fitted inhibition curve with a large enough effect; inconclusive = small, poorly fitted or top-dose-only effect; inactive = no such curve, though single readings can be large or run the other way. The list shows a part of the results.

Assay: qHTS Validation assay for Inhibitors of Plasmodium falciparum Dd2 growth in vitro; note: nearly all actives have a fitted effect of over 70% in size
Conditions: P. falciparum Dd2 in RBCs, SYBR Green growth, 72 h; series mostly up to 28.7 µM; activity change, negative = inhibition: at the top concentration
Outline: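 P. falciparum Dd2-infected red blood cells (2.5% hematocrit, 0.3% parasitemia) grown 72 h at 37 °C under 5% O2 with compounds in a titration, 29 uM to 0.5 nM final. Growth read as SYBR Green-1 fluorescence after ~16 h lysis; artesunate 300 nM as positive control.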
% is set by controls: 0 for no effect and ±100 for the full control effect; potency is the fitted concentration of half-maximal effect.

Potency, active:
CCOc1cc(C(=O)N2CCC(CC3CC(c4ccc(Cl)cc4)=NO3)(C(=O)NCC3CCCCC3)CC2)cc(OCC)c1OCC (stereo not drawn) 0.842 µM, CCCn1c2c(c(=N)c3c1CCC3)CCC2 13.3 µM, COc1cc(NC(=O)Cn2c(=O)n(CC3CCC(C(=O)NCCc4ccccc4)CC3)c(=O)c3ccccc32)cc(OC)c1 (stereo not drawn) 5.96 µM, CCc1nc(NC(=O)C2c3ccccc3C(=O)N(CCOC)C23CCCC3)sc1C (stereo not drawn) 5.96 µM, N=c1c2c(n(Cc3ccccc3)c3c1CCC3)CCC2 4.22 µM, O=C(CCS(=O)(=O)c1cc(Br)cc2c1N(C(=O)C1CC1)CC2)Nc1ccc(C(F)(F)F)cc1 1.33 µM, CCOC(=O)c1nc2cc3n(c(CC(C)C)c-2c1C)CC(C)=C3C 7.5 µM, Cc1onc(-c2ccc(Cl)cc2)c1-c1ccnn1S(=O)(=O)c1ccc(Cl)cc1 1.88 µM, CCN1CCN(Cc2ccc(NC(=O)c3ccc(C)c(NC(=O)c4c[nH]c5cc(C(F)(F)F)ccc5c4=O)c3)cc2C(F)(F)F)CC1 0.531 µM, CC1(C)Cc2c(c(N3CCOCC3)nc3snc(Br)c23)CO1 0.299 µM, COc1ccc(C(=O)N2CCC3(CC2)COc2ccccc2CN3)cc1 10.6 µM

Activity change, negative = inhibition, inactive:
O=C(NCc1ccc(C(F)(F)F)cc1F)[C@H]1CCC[C@@H](O)C1 21.3%, COc1ccc(-c2cc3c(=O)n(CCNC(=O)c4ccc(C)c(F)c4)ccn3n2)cc1 -1.49%, Cc1ccsc1C(=O)Nc1cccc(-c2nnc3n2CCCC3)c1 -10.3%, Cn1c(=O)c(=O)n(C)c2cc(N3CCCC3)c(NC(=O)c3ccccc3F)cc21 7.8%, Cc1nn(C)cc1CN1CCC(O)(c2ccccc2)[C@H](N2CCCC2)C1 (stereo partly drawn) -28.5%, O=C(N[C@H]1C[C@H]2C(=O)NC[C@@H](CCC(=O)N3CCN(c4ccccc4)CC3)N2C1)C1CC1 57.6%, COC(CSc1nc(N)c2c3c(sc2n1)CN(C)CC3)OC 3.33%, CCc1nc(CN(C)C(C(=O)O)c2ccc(C(C)(C)C#N)cc2)no1 (stereo not drawn) 43.9%, COc1ccc2c(c1)CCc1c-2n[nH]c1C(=O)N1CCc2c(nc3cc(-c4ccccc4)[nH]n3c2=O)C1 18.7%, CCc1ccc(C(=O)N2C[C@@H](CO)[C@H](c3ccccn3)C2)cc1 3.1%, Cc1ccc(-c2nc(C)c(C(=O)O)s2)cc1 29.2%, O=S(=O)(c1ccccc1)N1CCCC(Cc2noc(-c3ccncc3)n2)C1 (stereo not drawn) 39.4%
